These results are taken from PubChem BioAssay (Tox21).

A short description of assay [1]: qHTS assay for small molecule agonists of the p53 signaling pathway (AID 651631; calls by dose curve; further: nearly all actives have a fitted effect of over 15% in size). An outline of the steps:
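HCT-116 cells carrying a stable p53 response element–beta-lactamase reporter were plated, rested 5 h at 37 °C, then exposed to compound in DMSO for 16 h at 37 °C; reporter activity was read as FRET substrate fluorescence after 2 h at room temperature.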
(In general: Quantitative high-throughput screening tests each substance at several concentrations.)

Assay [2] can be described thus: qHTS assay for small molecules that induce genotoxicity in human embryonic kidney cells expressing luciferase-tagged ATAD5 (AID 651632). Further: nearly all actives have a fitted effect of over 15% in size. An outline of the steps: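 ATAD5-luc HEK293T, 2,000 cells/well; cpd or DMSO pin-transferred; 16 hr, 37C/5% CO2; Amplite 30 min RT; luminescence.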
Assay [3] is described as follows: qHTS assay for small molecule agonists of the p53 signaling pathway - cell viability (AID 651633; calls by dose curve; further: series mostly up to about 83 µM; nearly all actives have a fitted effect of over 30% in size). An outline of the steps: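 p53RE-bla cells, seeded at 4,000 per well and rested 5 h at 37 C/5% CO2, received compounds in DMSO for 16 h at 37 C. CellTiter-Glo was then added, and luminescence was read after 30 min at room temperature to gauge cytotoxicity.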
Assay [4] in a line: qHTS assay for small molecules that induce genotoxicity in human embryonic kidney cells expressing luciferase-tagged ATAD5 - cell viability (AID 651634; calls by dose curve; further: nearly all actives have a fitted effect of over 25% in size). An outline of the steps: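 Fluorescence from CellTiter-Fluor, reporting protease activity within live cells, served as the viability read-out. HEK293T cells carrying luciferase-tagged ATAD5 had been treated with compound for 15.5 hr at 37C.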

Assay [5] can be described thus: qHTS assay for small molecule disruptors of the mitochondrial membrane potential - cell viability (AID 720634; calls by dose curve;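 further: human HepG2 liver cancer cells; series mostly up to about 83 µM; nearly all actives have a fitted effect of over 20% in size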). A digest of the protocol:
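Cells: HepG2, 2,000/well, attached overnight. Compound 1 hr, 37 C/5% CO2. +m-MPI dye, +CellTiter-Glo 30 min RT. Readout: luminescence (ATP).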

Assay [6] in a line: qHTS assay for small molecule disruptors of the mitochondrial membrane potential (AID 720635). Further: potency means the concentration at half of the fitted maximal effect. An outline of the steps: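 HepG2 cells (2,000/well) attached overnight at 37C, then took compound for 1 hr at 37C, 5% CO2. Mito-MPS dye was added for 30 min; fluorescence was read at 490/535 nm (monomers) and 540/590 nm (aggregates).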
Assay [7] can be described thus: qHTS assay to test for compound auto fluorescence at 590 nm (red) in HepG2 cells (AID 720674). An outline of the steps: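 Rose Bengal sodium served as the red fluorophore standard. HepG2 monolayers (overnight attachment, MEM with 10% FBS) were exposed to test compounds for 1 hr at 37 C and read at Ex 540/Em 590 nm.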
A short description of assay [8]: qHTS assay to test for compound auto fluorescence at 535 nm (green) in HepG2 cells (AID 720675).
The nature of assay [9]: qHTS assay to test for compound auto fluorescence at 460 nm (blue) in HEK293 cells (AID 720678). A digest of the protocol: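 Measured: blue fluorescence (Ex 405/Em 460 nm) of compound-treated HEK293 cells, incubated overnight at 37C with 5% CO2 and scaled to triamterene equivalents.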
Assay [10] in a line: qHTS assay to test for compound auto fluorescence at 590 nm (red) in HEK293 cells (AID 720679). An outline of the steps:
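Using HEK293 cells at 2,000 per well, the screen added 23 nL of each compound after cell attachment and incubated overnight (37C, 5% CO2). The plate reader then captured red-label fluorescence, Ex/Em 540/590nm.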

Values without a mark were called inactive. Results filed as inconclusive are left out. Calls of active or inactive are those of the source. Unless noted, the call rests on the fitted dose curve; in most records, active means well fitted curve in the direction sought with a large enough effect in the repeat runs; inconclusive means weak or mixed curves; inactive means no such curve, though single readings can be large; an effect the other way counts as inactive or inconclusive.
On the % scale 0 is the no-effect control and ±100 the full control effect.

For the molecule `CC(C)(C)C(=O)c1ccccc1`, the Potency entry in assay [1], in assay [2], in assay [3], in assay [4] and in [6] was “inactive” in each case. In addition, the molecule was called inactive in [5], in [7], in assay [8] and in assay [9].
As to `COc1ccc2cc1Oc1cc3c(cc1OC)CC[N+](C)(C)[C@H]3Cc1ccc(cc1)Oc1c(OC)c(OC)cc3c1[C@@H](C2)[N+](C)(C)CC3`, the Potency result in assay [1], in assay [2], in assay [3], in [4] and in assay [6] was “inactive” throughout. Further, the result in [5], in assay [7], in [8], in assay [9] and in [10] was inactive.
As to `C[C@@H]1CCC[C@H](C)N1`, the Potency entry in assay [1], in assay [2], in assay [3], in [4] and in assay [6] was “inactive” throughout. In addition, the molecule was classed as inactive in [5]. The fluorescence, relative to Rose Bengal in [7] was 0.289% [at 18.6 µM]. Moreover, the fluorescence, % of fluorescein control in assay [8] is 0.0643% [at 18.6 µM]. Also, the fluorescence, % of triamterene in assay [9] is 0.0181% [at 18.6 µM]. The fluorescence, % of fluorescent control in assay [10] is 0.0043% [at 18.6 µM].
For `NC(=O)N1c2ccccc2CC(=O)c2ccccc21`, the Potency entry in assay [1], in assay [2], in assay [3], in assay [4] and in assay [6] was “inactive” in each case. Further, the outcome in [5], in [7], in assay [8], in assay [9] and in assay [10] was inactive.
In the case of `CO[C@@]1(NC(=O)CSC[C@@H](N)C(=O)O)C(=O)N2C(C(=O)O)=C(CSc3nnnn3C)CS[C@@H]21`, the Potency result in [1], in assay [2], in assay [3], in [4] and in assay [6] was “inactive” each time. Besides, the call in assay [5], in assay [7], in assay [8] and in [9] was inactive.
In the case of `COCCOC[C@H](CC1(C(=O)NC2CCC(C(=O)O)CC2)CCCC1)C(=O)Oc1ccc2c(c1)CCC2` (some centres not stated), the Potency result in [1], in assay [2], in [3], in [4] and in assay [6] was “inactive” in each case. Also, the result in assay [5], in assay [7], in [8], in assay [9] and in [10] was inactive.
Consider `CC(CC=O)CC(C)(C)C` (configuration not stated), for which the Potency result in assay [1], in [2], in assay [3], in assay [4] and in assay [6] was “inactive” in each case. In addition, the molecule was classed as inactive in assay [5], in assay [7], in assay [8], in assay [9] and in assay [10].
Regarding `Clc1cc(Cl)cc(Cl)c1`, the Potency result in assay [1], in [2], in assay [3], in [4] and in [6] was “inactive” each time. For the same molecule, the result in [5], in assay [7], in [8], in [9] and in assay [10] was inactive.
Turning to `CC(C)(C#N)Nc1nc(Cl)nc(NC2CC2)n1`, the Potency entry in assay [1], in [2], in assay [3], in assay [4] and in assay [6] was “inactive” each time. The result in assay [5], in assay [7], in assay [8] and in assay [9] was inactive.
Consider `C=CC(C)(CCC=C(C)C)OC(=O)CC` (configuration not stated), for which the Potency result in assay [1], in [2], in assay [3], in assay [4] and in [6] was “inactive” in each case. In addition, the call in assay [5], in [7], in assay [8], in assay [9] and in [10] was inactive.
Take `CC/C=C\CCOC(C)OCC` (configuration not stated): the Potency result in [1], in [2], in assay [3], in assay [4] and in [6] was “inactive” throughout. In addition, the molecule was called inactive in assay [5], in assay [7], in [8], in [9] and in [10].
As for `C=COCC1CCC(COC=C)CC1` (configuration not stated), the Potency entry in assay [1], in assay [2], in [3], in assay [4] and in [6] was “inactive” throughout. The molecule was classed as inactive in [5], in assay [7], in [8], in assay [9] and in assay [10].
`CC(C)(C)OC(=O)c1cccc(N)c1`: the Potency result in assay [1], in [2], in assay [3] and in assay [4] was “inactive” each time. Further, the outcome in [5], in [7], in [8], in assay [9] and in [10] was inactive. In addition, in assay [6], the Potency was 35.3 µM (active).
Take `CN(C)C(=O)Oc1cccc([N+](C)(C)C)c1`: the Potency entry in [1], in assay [2], in assay [3] and in assay [4] was “inactive” throughout. Besides, the outcome in assay [5], in assay [7], in assay [8], in [9] and in [10] was inactive.
With `CC(N)C12CC3CC(CC(C3)C1)C2` (configuration not stated), the Potency result in assay [1], in assay [2], in assay [3] and in [4] was “inactive” throughout. Also, the result in assay [5], in assay [7], in assay [8], in assay [9] and in assay [10] was inactive.
As for `CN(C)C(=O)Oc1ccc[n+](C)c1`, the Potency result in [1], in assay [2], in assay [3], in assay [4] and in assay [6] was “inactive” in each case. Moreover, the molecule was called inactive in assay [7], in assay [8] and in [9].
For the molecule `OCCc1ccccn1`, the Potency result in assay [1], in assay [2], in assay [3] and in assay [4] was “inactive” in each case. In addition, the result in assay [5], in assay [7], in [8], in [9] and in assay [10] was inactive.
For `COc1cc2c(cc1OC)-c1cc3ccc(OC)c(OC)c3c[n+]1CC2`, the Potency result in [1], in assay [2], in assay [3] and in [4] was “inactive” each time. Moreover, the call in [5], in [7], in assay [9] and in [10] was inactive. In addition, in [6], the Potency was 17.4 µM (active).
For `C[N+](C)(CCOc1ccccc1)Cc1cccs1`, the Potency entry in [1], in [2], in [3], in [4] and in assay [6] was “inactive” throughout. Also, the outcome in assay [5], in assay [7], in assay [8], in assay [9] and in assay [10] was inactive.
Turning to `CC(C)(C)C(=O)Oc1ccc(S(=O)(=O)Nc2ccccc2C(=O)NCC(=O)O)cc1`, the Potency entry in assay [1], in assay [2], in [3], in assay [4] and in assay [6] was “inactive” each time. The result in assay [5], in assay [7], in assay [9] and in assay [10] was inactive.
Consider `O=S(=O)(O)c1cccc2c(S(=O)(=O)O)cccc12`, for which the Potency result in assay [1], in [2], in [3] and in assay [4] was “inactive” in each case. Further, the molecule was classed as inactive in assay [5], in assay [7], in [8], in assay [9] and in [10].
With `[K+]`, the Potency result in assay [1], in [2], in assay [3] and in assay [4] was “inactive” each time. Moreover, the result in [5], in [7], in assay [8], in assay [9] and in assay [10] was inactive.
As to `Cc1cc(C)c(N=Nc2c(O)c(S(=O)(=O)O)cc3cc(S(=O)(=O)O)ccc23)cc1C`, the activation in [1] is -4.32% [at 8.3 µM]; in assay [2] it was 1.99% [at 8.08 µM]. Moreover, the activity change, negative = cytotoxicity was 11.3% [at 8.08 µM] in [3] and -3.07% [at 8.08 µM] in assay [5]. In addition, the activity, negative = cytotoxicity in [4] was -13.8% [at 8.08 µM]. In addition, in assay [7], the fluorescence, relative to Rose Bengal is 0.0524% [at 9.17 µM]. Besides, the fluorescence, % of fluorescein control in assay [8] is -0.0414% [at 9.17 µM]. Besides, in assay [9], the fluorescence, % of triamterene is -0.0938% [at 9.17 µM]. For the same molecule, in assay [10], the fluorescence, % of fluorescent control was -0.166% [at 9.17 µM].
